# Measurements from PubChem BioAssay (NCI).
# This is part of a sample that, as a whole, favours compounds with a hit. Of some 83,000 tested, about 20% had one in any assay.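 For each line, cells grew in 96-well plates with the test compound present at a single concentration for 48 hours.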 A number with no mark means an inactive call.
# Test system: BT-549 breast
# Assay: NCI-60 one-dose screen, 48 h (100 = growth as untreated, 0 = no growth, -100 = all killed)
# Conditions: 10 µM unless noted
# Description: Growth inhibition of the BT-549 human tumor cell line is measured as a screen for anti-cancer activity. Cells are grown in 96 well plates and exposed to the test compound for 48 hours. Compounds are tested at a single concentration, which is 10^-5 M for most compounds. The reported endpoint is percent growth (GI% or GIPRCNT), where numbers from 0 - 100% represent growth inhibition, and numbers from -100% - 0 represent cell death. For example, a value of 40 represents 60% growth inhibition. A value of 0 means no net growth occurred over the course of the experiment. A value of -40 indicates 40% of cells at the beginning of the experiment died by the end of the experiment. A value of -100 means all cells are dead at the end of the experiment.
# NCI-60 Human Tumor Cell Lines Screen was performed using the standard one-dose NCI protocol, which is described in more detail at https://dtp.cancer.gov/discovery_development/nci-60/default.htm.
# Compounds with GIPRCNT values below 10 were considered active. Activity score was based on GIPRCNT using the following formula: […]
# Score is 0 for GIPRCNT values of 100 or above, 50 for GIPRCNT values of 0, and 100 for GIPRCNT values of -100.
row,SMILES,growth
1,O=C(NCc1ccco1)Nc1cccc2c(NC(=O)NCc3ccco3)cccc12,57.1% [100 µM]
2,CC(=O)N(CCCCCCN(C(C)=O)C(C)=O)C(C)=O,98.4% [100 µM]
3,CC(=O)NC(CCC(=O)c1ccccc1)C(=O)O (stereo not given),76.9%
4,O=S(Cc1ccccc1)/C(=C/NC(=S)Nc1ccccc1)c1ccccc1 (stereo not given),97.6%
5,ClCC(Cl)C1CCC(Cl)C(Cl)C1 (stereo not given),103%
6,CC(=O)c1cccc(N(C)S(=O)(=O)c2ccc(C)cc2)c1,82.8%
7,CN(CCCN(C)CCC1CCCCC1)CCC1CCCCC1,39.2%
8,C=C(OC(C)=O)c1ccccc1,107%
9,Cc1cc2c(C(C)C)c(O)c(O)c(C=Nc3ccccc3[N+](=O)[O-])c2c(O)c1-c1c(C)cc2c(C(C)C)c(O)c(O)c(C=Nc3ccccc3[N+](=O)[O-])c2c1O,94%
10,O=C(c1ccccc1O)N1CCCC1,88.9%
11,Cn1c2ccccc2c2nnc(NCCCCO)nc21,101%
12,FC(F)(F)c1cc(NC2=NCCN=C(Nc3cc(C(F)(F)F)cc(C(F)(F)F)c3)SS2)cc(C(F)(F)F)c1,71.2%
13,CC(C)Sc1ncnc2nc[nH]c12,121%
14,CCCC(OC(C)=O)c1ccc2c(c1)OCO2 (stereo not given),110%
15,CCOC(=O)Nc1nccs1,101%
16,CCCCNC(=O)c1ccc(OCC)cc1,99.9%
17,Cn1c(=O)[nH]c2ccccc2c1=O,91.3%
18,C=CC(C)(C)n1cc(C2=C(O)C(=O)C(c3cn(C(C)(C)C=C)c4ccccc34)=C(O)C2=O)c2ccccc21,96.3%
19,CCOC(=O)c1ccc(Nc2sc(C(=O)c3ccc(Br)cc3)c(N)c2C#N)cc1,50.9%
20,O=C(O)CSCC(=O)Nc1cc(C(F)(F)F)ccc1Cl,114%

row,SMILES,growth
1,N#Cc1ccc(OC(=O)Nc2c(Cl)cc(Cl)cc2Cl)cc1,113%
2,O=C(NCCc1ccccc1)/C(=C\c1ccc(Cl)cc1Cl)NC(=O)c1ccccc1,104%
3,C1CCc2onc(-c3noc4c3CCCCC4)c2CC1,108%
4,CC1CC(C)S(=O)(=O)C1 (stereo not given),103%
5,O=C1C=C(c2ccccc2)C(O)(c2ccccc2)C1 (stereo not given),94.8%
6,COc1nc(Nc2cccc(C(F)(F)F)c2)nc(OC)n1,91%
7,C=CCc1cc(OC)c(OC)c(OC)c1,96.1%
8,CC(C)(C)CC1(C)NC(=O)NC1=O (stereo not given),119%
9,Cc1ccccc1CC(N)C(=O)O (stereo not given),106%
10,Cc1ccc(/C=N/NC(N)=S)s1,113%
11,ON1CCCC1,96.7%
12,CCCCCCCCCCCCSC1=C(Cl)C(=O)C(OC)=C(OC)C1=O,58.3%
13,N#C/C(=C\c1ccc2c(c1)OCO2)c1ccccc1,65.2%
14,C1=NCCc2ccccc21,106%
15,COc1ccc(NNS(=O)(=O)O)cc1,102%
16,O=C(O)c1c[nH]c2ccccc2c1=O,101%
17,C=C(C)[C@@H]1CC[C@]2(CO)CC[C@]3(C)[C@H](CC[C@@H]4[C@@]5(C)CC[C@H](O)C(C)(C)[C@@H]5CC[C@]43C)[C@@H]12,49.3%
18,O=S1(=O)c2ccccc2Oc2ccccc21,113%
19,CN(C)CCOC(=O)Nc1ccc(Cc2ccc(NC(=O)OCCN(C)C)cc2)cc1,68.3% [100 µM]
20,O=C(NCc1ccccc1)/C(=C/c1ccccc1)NC(=O)c1ccccc1,98.6%
